According to the supplement of paper PMC8866396:
± gives the standard deviation of the averaged measurements.

system: IL-6-GFP PC-9GR; experiment: cell viability (CCK-8 OD) relative to DMSO control (fraction of control); higher = more viable cells; settings: compound concentration: 10 uM; treatment time: 48 h
Method in brief: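 PC-9 and PC-9GR lung cancer cells carrying a lentiviral construct that overexpresses IL-6-GFP were seeded in 96-well plates at 3000 cells/well. Every compound in a purchased 510-compound library was applied at a final 10 μM for 48 h, and a parallel set of plates was kept for GFP imaging. Cell viability was read by CCK-8 absorbance, taking each well's optical density as a ratio to the vehicle control well. Two independent replicates were run.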

| Structure (SMILES) | cell viability |
| --- | --- |
| CC(C)c1nc(N(C)S(C)(=O)=O)nc(-c2ccc(F)cc2)c1/C=C/C(O)CC(O)CC(=O)O (stereo not given) [Rosuvastatin] | 1.56 ± 0.24 |
| CCC(C)C(=O)OC1CC(O)C=C2C=CC(C)C(CCC(O)CC(O)CC(=O)O)C21 (stereo not given) [Pravastatin] | 1.48 ± 0.39 |
| Cl.N=C1CCCN1Cc1[nH]c(=O)[nH]c(=O)c1Cl [Tipiracil hydrochloride] | 1.14 ± 0.35 |
| CNC(=O)c1ccc(N2C(=S)N(c3cnc(C#N)c(C(F)(F)F)c3)C(=O)C23CCC3)cc1F | 1.03 ± 0.13 |
| CCc1nc(C(N)=O)c(Nc2ccc(N3CCC(N4CCN(C)CC4)CC3)c(OC)c2)nc1NC1CCOCC1 [Gilteritinib (ASP2215)] | 0.333 ± 0.021 |
| CCCC(=O)OC1(C(=O)CO)CCC2C3CCC4=CC(=O)CCC4(C)C3C(O)CC21C (stereo not given) [Hydrocortisone butyrate] | 0.857 ± 0.11 |
| CC1(C)C2CCC1(C)C(O)C2 (stereo not given) [Borneol] | 1.27 ± 0.36 |
| CC12CCC(CC1=O)C2(C)C (stereo not given) [Camphor] | 1.24 ± 0.3 |
| O=C(O)CCCCC1CCSS1 (stereo not drawn) [(+)-α-Lipoic acid] | 1.26 ± 0.2 |
| Cc1nc(NC(=O)N2CCCC2C(N)=O)sc1-c1ccnc(C(C)(C)C(F)(F)F)c1 (stereo not given) [Alpelisib (BYL719)] | 0.983 ± 0.067 |
| CC(C)c1nc(CN(C)C(=O)NC(CCN2CCOCC2)C(=O)NC(CCC(Cc2ccccc2)NC(=O)OCc2cncs2)Cc2ccccc2)cs1 (stereo not given) [Cobicistat (GS-9350)] | 0.989 ± 0.11 |
| CC(C)=CCCC(C)(OC1OC(CO)C(O)C(O)C1O)C1CCC2(C)C1C(O)CC1C3(C)CCC(O)C(C)(C)C3C(OC3OC(CO)C(O)C(O)C3O)CC12C (stereo not given) [Ginsenoside Rg1] | 1.16 ± 0.26 |
| CC(O)CO.CCOc1ccc(Cc2cc(C3OC(CO)C(O)C(O)C3O)ccc2Cl)cc1.O (stereo not given) [Dapagliflozin propanediol monohydrate] | 1.07 ± 0.13 |
| COc1ccc2c(c1)c(CC(=O)O)c(C)n2C(=O)c1ccc(Cl)cc1 [Indomethacin] | 0.478 ± 0.33 |
| Cc1coc2c1C(=O)C(=O)c1c-2ccc2c(C)cccc12 [Tanshinone I] | 1.32 ± 0.097 |
| CCN1CCN(Cc2ccc(Nc3ncc(F)c(-c4cc(F)c5nc(C)n(C(C)C)c5c4)n3)nc2)CC1.CS(=O)(=O)O | 0.42 ± 0.27 |
| Cc1nc2ccc(CN(C)c3ccc(C(=O)NC(CCC(=O)O)C(=O)O)s3)cc2c(=O)[nH]1 (stereo not given) [Raltitrexed] | 0.5349 ± 0.0032 |
| O=C([O-])CC(O)(CC(=O)[O-])C(=O)[O-].O=C([O-])CC(O)(CC(=O)[O-])C(=O)[O-].[BiH6+3].[K+].[K+].[K+] [Gastrodenol] | 0.722 ± 0.25 |
| NC1CN(c2c(F)cc3c(=O)c(C(=O)O)cn(C4CC4F)c3c2Cl)CC12CC2.NC1CN(c2c(F)cc3c(=O)c(C(=O)O)cn(C4CC4F)c3c2Cl)CC12CC2.O.O.O (stereo not given) [Sitafloxacin Hydrate] | 1.11 ± 0.072 |
| COc1ccc2cc1Oc1ccc(cc1)CC1c3cc(c(OC)cc3CCN1C)Oc1c(OC)c(OC)cc3c1C(C2)N(C)CC3 (stereo not given) [Tetrandrine] | 1.15 ± 0.36 |
| Nc1cccc2c1C(=O)N(C1CCC(=O)NC1=O)C2=O (stereo not given) [Pomalidomide] | 1.5 ± 0.33 |
| O=C(O)c1ccccc1OP(=O)(O)O [Fosfosal] | 0.943 ± 0.088 |
| O=c1[nH]c(=O)n(C2CC(O)C(CO)O2)cc1F (stereo not given) [Floxuridine] | 0.681 ± 0.02 |
| CN(C)C/C=C/C(=O)Nc1cc2c(Nc3ccc(F)c(Cl)c3)ncnc2cc1OC1CCOC1.O=C(O)/C=C\C(=O)O.O=C(O)/C=C\C(=O)O (stereo not given) [Afatinib (BIBW2992) Dimaleate] | 0.22 ± 0.11 |
| Cn1cc(C2=C(c3cccc(N)c3)C(=O)NC2=O)c2ccccc21 | 0.303 ± 0.31 |
| O=C([O-])Cc1ccccc1Nc1c(Cl)cccc1Cl.[K+] [Diclofenac Potassium] | 1.25 ± 0.21 |
| O=C(O)c1cc(-c2ccc(F)cc2F)ccc1O [Diflunisal] | 0.789 ± 0.23 |
| NC(=O)Cc1cccc(C(=O)c2ccccc2)c1N [Nepafenac] | 1.07 ± 0.029 |
| Cc1nc(Nc2ncc(C(=O)Nc3c(C)cccc3Cl)s2)cc(N2CCN(CCO)CC2)n1.Cl [Dasatinib hydrochloride] | 0.517 ± 0.025 |
| CC(=O)Oc1ccccc1C(=O)O [Aspirin] | 1.05 ± 0.027 |
